Holding throughout (assay): yeast three-hybrid, YBZ-1, SC-Leu-His + 0.5 mM 3-AT, 4 days
Common to all, as to details: tags: N-Gal4 AD-HA kept; label: inside an RPR1-promoter hybrid RNA with tandem MS2 sites; ssRNA

One assay has as its target PUM1 PUF domain R3-YRA (Homo sapiens, UniProt Q14671 828-1176, C935Y;Q939A). An outline of the steps: (§1)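 Pumilio-1 PUF domain libraries, randomized (NNK) at the three base-contacting residues of each repeat, were co-expressed with matching RNA elements from a centromeric plasmid in strain YBZ-1 (LexA–MS2 coat fusion, HIS3 reporter). Transformants were plated on SC-Leu (input) and SC-Leu-His + 0.5 mM 3-AT (selection) for four days, and repeat regions were PCR-amplified and Illumina-sequenced. The interaction score is the log2 change in variant frequency from input to selection, with pseudocount 1 where absent.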

The target of the next assay is PUM1 PUF domain R3-DYG (Homo sapiens, UniProt Q14671 828-1176, C935D;R936Y;Q939G). An outline of the steps:
as §1

A further assay has as its target T1, PUM1 PUF domain R6-GWQ (Homo sapiens, UniProt Q14671 828-1176, N1043G;Y1044W).
T1 sequence: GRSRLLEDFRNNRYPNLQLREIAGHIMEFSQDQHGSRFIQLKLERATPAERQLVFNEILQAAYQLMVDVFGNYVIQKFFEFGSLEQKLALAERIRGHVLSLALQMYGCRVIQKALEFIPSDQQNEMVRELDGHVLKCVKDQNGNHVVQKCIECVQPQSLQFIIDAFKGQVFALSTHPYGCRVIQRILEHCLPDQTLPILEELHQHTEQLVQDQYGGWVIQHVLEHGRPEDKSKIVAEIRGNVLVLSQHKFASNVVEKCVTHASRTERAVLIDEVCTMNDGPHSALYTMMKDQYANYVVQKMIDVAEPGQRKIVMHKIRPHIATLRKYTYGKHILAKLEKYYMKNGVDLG
In outline: as §1

For the next assay, the target named is PUM1 PUF domain R3-FCA (Homo sapiens, UniProt Q14671 828-1176, C935F;R936C;Q939A). In outline: as §1
The next assay deals with PUM1 PUF domain R1-RKR (Homo sapiens, UniProt Q14671 828-1176, S863R;R864K;Q867R). In outline: as §1
For the next assay, the target named is PUM1 PUF domain R7-KYF (Homo sapiens, UniProt Q14671 828-1176, S1079K;N1080Y;E1083F). An outline of the steps:
as §1

In the next assay the target is PUM1 PUF domain R4-PRQ (Homo sapiens, UniProt Q14671 828-1176, N971P;H972R). An outline of the steps:
as §1

The next assay has as its target PUM1 PUF domain R4-HHN (Homo sapiens, UniProt Q14671 828-1176, N971H;Q975N). In outline:
as §1

“GGCUAGAACUAGUGGAUCCCCCGGCGCCCGGCGGCUCGAGCCCGGGUAAGUGUAAAUAGUCUGCAUGCCGCCGGGCGCCAUGCCUGCAGGUCGACUCUAGAAAACAUG”: the binding signal is 0.87 log2 enrichment (interaction score) with PUM1 PUF domain R3-YRA, 3.9 log2 enrichment (interaction score) with PUM1 PUF domain R3-DYG and 5.78 log2 enrichment (interaction score) with PUM1 PUF domain R6-GWQ.

With “GGCUAGAACUAGUGGAUCCCCCGGCGCCCGGCGGCUCGAGCCCGGGUAAGUGUAAGUAGUCUGCAUGCCGCCGGGCGCCAUGCCUGCAGGUCGACUCUAGAAAACAUG”, the binding signal in the assay with PUM1 PUF domain R3-YRA is 5.09 log2 enrichment (interaction score); with PUM1 PUF domain R3-FCA, 5.61 log2 enrichment (interaction score).

With “GGCUAGAACUAGUGGAUCCCCCGGCGCCCGGCGGCUCGAGCCCGGGUAAGUGUAAAUUGUCUGCAUGCCGCCGGGCGCCAUGCCUGCAGGUCGACUCUAGAAAACAUG”, the binding signal with PUM1 PUF domain R1-RKR is 3.15 log2 enrichment (interaction score).

Regarding “GGCUAGAACUAGUGGAUCCCCCGGCGCCCGGCGGCUCGAGCCCGGGUAAGUGUAAAUCGUCUGCAUGCCGCCGGGCGCCAUGCCUGCAGGUCGACUCUAGAAAACAUG”, in the assay with PUM1 PUF domain R1-RKR, the binding signal was 3.04 log2 enrichment (interaction score). “GGCUAGAACUAGUGGAUCCCCCGGCGCCCGGCGGCUCGAGCCCGGGUAAGUGUAAUUAGUCUGCAUGCCGCCGGGCGCCAUGCCUGCAGGUCGACUCUAGAAAACAUG”: the binding signal with PUM1 PUF domain R3-DYG is 1.49 log2 enrichment (interaction score). Consider “GGCUAGAACUAGUGGAUCCCCCGGCGCCCGGCGGCUCGAGCCCGGGUAAGUCUAAAUAGUCUGCAUGCCGCCGGGCGCCAUGCCUGCAGGUCGACUCUAGAAAACAUG”, for which, in the assay with PUM1 PUF domain R7-KYF, the binding signal was 6.02 log2 enrichment (interaction score).

“GGCUAGAACUAGUGGAUCCCCCGGCGCCCGGCGGCUCGAGCCCGGGUAAGUAUAAAUAGUCUGCAUGCCGCCGGGCGCCAUGCCUGCAGGUCGACUCUAGAAAACAUG”: in the assay with PUM1 PUF domain R7-KYF, the binding signal was 3.75 log2 enrichment (interaction score).

With “GGCUAGAACUAGUGGAUCCCCCGGCGCCCGGCGGCUCGAGCCCGGGUAAGUGUACAUAGUCUGCAUGCCGCCGGGCGCCAUGCCUGCAGGUCGACUCUAGAAAACAUG”, in the assay with PUM1 PUF domain R4-PRQ, the binding signal is 3.53 log2 enrichment (interaction score). On to “GGCUAGAACUAGUGGAUCCCCCGGCGCCCGGCGGCUCGAGCCCGGGUAAGUGUAUAUAGUCUGCAUGCCGCCGGGCGCCAUGCCUGCAGGUCGACUCUAGAAAACAUG”, for which the binding signal with PUM1 PUF domain R4-HHN was 6.48 log2 enrichment (interaction score).

The record behind these values is paper PMC8384837, “Expanding the binding specificity for RNA recognition by a PUF domain”.
